Results as given in ChEMBL document CHEMBL3433997, “St. Jude Leishmania screening dataset” (2016).

How the values were obtained:
Assay type in all cases: functional
[1] = biological target: Solute carrier family 2, facilitated glucose transporter member 1 (Homo sapiens) (UniProt P11166); assay: ST_JUDE_LEISH: Cytotoxicity at 2uM final concentration against transgenic Leishmania Mexicana promastigotes LmGLUT1 that are glucose transport deficient and complemented with the human glucose transporter GLUT1. Activity is measured by DNA content using SYBR green in vitro
[2] = biological target: Hexose transporter 1 (Plasmodium falciparum) (UniProt O97467); assay: ST_JUDE_LEISH: Cytotoxicity at 2uM final concentration against transgenic Leishmania Mexicana promastigotes LmPfHT that are glucose transport deficient and complemented with the Plasmodium falciparum hexose transporter. Activity is measured by DNA content using SYBR green in vitro
[3] = biological target: Glucose transporter (Leishmania mexicana) (UniProt O61059); assay: ST_JUDE_LEISH: Cytotoxicity at 2uM final concentration against transgenic Leishmania Mexicana promastigotes LmGT2 that are glucose transport deficient and complemented with the L. Mexicana glucose transporter 2. Activity is measured by DNA content using SYBR green in vitro

Sequence of Solute carrier family 2, facilitated glucose transporter member 1 (Homo sapiens) (P11166 whole entry): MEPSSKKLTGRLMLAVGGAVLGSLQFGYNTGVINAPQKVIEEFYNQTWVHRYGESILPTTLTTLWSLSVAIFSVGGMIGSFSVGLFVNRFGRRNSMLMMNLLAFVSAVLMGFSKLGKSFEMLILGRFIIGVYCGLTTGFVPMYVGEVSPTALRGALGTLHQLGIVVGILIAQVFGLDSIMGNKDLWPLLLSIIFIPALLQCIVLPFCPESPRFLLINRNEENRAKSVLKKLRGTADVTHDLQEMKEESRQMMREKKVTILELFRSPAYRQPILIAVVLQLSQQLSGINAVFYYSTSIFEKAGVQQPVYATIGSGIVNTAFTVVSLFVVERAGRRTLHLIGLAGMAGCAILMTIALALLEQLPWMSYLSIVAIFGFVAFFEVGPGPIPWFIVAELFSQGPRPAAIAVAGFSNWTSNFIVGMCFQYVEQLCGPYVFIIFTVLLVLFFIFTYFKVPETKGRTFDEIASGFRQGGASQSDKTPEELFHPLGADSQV

O=[N+]([O-])c1ccc(C(O)P(=O)(c2ccccc2)c2ccccc2)cc1 (configuration not stated)
inhibition [1]: -0.33%
inhibition [2]: -0.85%
inhibition [3]: -0.11%

O=C(/C=C/c1ccsc1)N1CCC(CCN2CCC(c3c[nH]c4ccccc34)CC2)CC1
inhibition [1]: 2.34%
inhibition [2]: 3.57%
inhibition [3]: 6.24%

Fc1cccc(COc2ccc(Nc3ncnc4cc(/C=C/[C@@H]5CCCN5)sc34)cc2Cl)c1
inhibition [1]: 5.81%
inhibition [2]: 0.95%
inhibition [3]: 1.52%

O=C(Cn1c(CCc2cccc(F)c2F)nc(=O)c2ccccc21)N(CCN1CCCC1)Cc1ccc(-c2ccc(C(F)(F)F)cc2)cc1
inhibition [1]: 0.45%
inhibition [2]: 0.38%
inhibition [3]: -4.3%

Cc1nc(N)nc(N)c1OCc1ccc(Cl)c(Cl)c1
inhibition [1]: 0.66%
inhibition [2]: 1.73%
inhibition [3]: 2.48%

Nc1ncc(-c2ccc3nccc(-c4ccncc4)c3c2)cc1S(=O)(=O)N1CCCCC1
inhibition [1]: 12.9%
inhibition [2]: 11.3%
inhibition [3]: 7.55%

Cc1ccc(NC(=O)c2ccc(CN3CCCN(Cc4cccc(C#N)c4)CC3)cc2)cc1F
inhibition [1]: 4.02%
inhibition [2]: 2.41%
inhibition [3]: 2.02%

c1ccc(CCNc2ccnc(Nc3ccc4cn[nH]c4c3)n2)cc1
inhibition [1]: 17.8%
inhibition [2]: 14.8%
inhibition [3]: 10%

Cc1cc(NC(=O)[C@H](CC2CCCCC2)Nc2ccc(C#N)c3ccccc23)ccc1F
inhibition [1]: 5.97%
inhibition [2]: 7.28%
inhibition [3]: 1.62%

CC(=O)Nc1nc(C(=O)Nc2cccc(-c3ccc(-c4nc5cc(F)ccc5[nH]4)cc3)c2)cs1
inhibition [1]: 2.38%
inhibition [2]: 1.38%
inhibition [3]: 4.22%

Cc1ccc(C2(CN3CCC(NC(=O)c4cc[nH]n4)CC3)CCCCC2)cc1
inhibition [1]: 0.21%
inhibition [2]: -1.4%
inhibition [3]: -0.05%

Cc1nnc(NC(=O)c2cn(-c3ccccc3)nc2-c2ccccc2C)o1
inhibition [1]: 1.69%
inhibition [2]: 2.78%
inhibition [3]: 2%

c1ccc2[nH]c(-c3ccc(-c4ccc(CN5CCN(CCN6CCOCC6)CC5)cc4)s3)nc2c1
inhibition [1]: 10.4%
inhibition [2]: 9.34%
inhibition [3]: 7.67%

CCOc1cc(C)ccc1C1CCN(CCCCNC(=O)c2cnc(-c3ccc(C(F)(F)F)cc3)[nH]2)CC1
inhibition [1]: -1.9%
inhibition [2]: 2.12%
inhibition [3]: -0.53%

COc1ccccc1-c1ccc(CNC(=O)C(CN2CCN(C)CC2)c2ccccc2)cc1 (configuration not stated)
inhibition [1]: 2.94%
inhibition [2]: 1.12%
inhibition [3]: 2.44%

O=C(Nc1ccc(-c2nc3ccccc3[nH]2)cc1)C1CCN(Cc2ccccc2)CC1
inhibition [1]: 16.2%
inhibition [2]: 23.4%
inhibition [3]: 12.6%

CCN(CC)CCN1C(=O)c2oc3ccc(F)cc3c(=O)c2C1c1cccc(Cl)c1 (configuration not stated)
inhibition [1]: -2.07%
inhibition [2]: 2.22%
inhibition [3]: 4.25%

NC1CCCN(Cc2ccc(-c3ccc(-c4nc5ccccc5[nH]4)s3)cc2)C1 (configuration not stated)
inhibition [1]: 8.95%
inhibition [2]: 5.92%
inhibition [3]: 9.09%

COc1ccc2[nH]c(/C=C/c3cccc4ccc(C)nc34)nc2c1
inhibition [1]: 2.88%
inhibition [2]: 2.44%
inhibition [3]: 0.69%

Cc1ccccc1C1CCN(c2ccc(C(=O)NC3CC3)cn2)CC1
inhibition [1]: -0.44%
inhibition [2]: 1.26%
inhibition [3]: 0.57%

O=[N+]([O-])c1cccc(NC(=S)N2CCCN(Cc3ccc(Cl)cc3Cl)CC2)c1
inhibition [1]: 2.36%
inhibition [2]: 3.32%
inhibition [3]: 3.01%

Cc1onc(-c2c(Cl)cccc2Cl)c1C(=O)NC1=NC(C)(C)ON1c1ccccc1
inhibition [1]: 5.88%
inhibition [2]: 5.44%
inhibition [3]: 4.86%

O=C(NCCN1CCCC1)N1CCCN(c2ncnc3cc(-c4ccc(F)cc4)sc23)CC1
inhibition [1]: -1.05%
inhibition [2]: -2.33%
inhibition [3]: 4.44%

O=C(NCC1CC1)C1CCN(C(c2ccccc2)c2nc3ccccc3s2)CC1 (configuration not stated)
inhibition [1]: -0.89%
inhibition [2]: -1.39%
inhibition [3]: -4.85%

CCNc1c2ccc(Cl)cc2nc2ccc(OC)cc12
inhibition [1]: 2.46%
inhibition [2]: 4.37%
inhibition [3]: 1.15%

CCOc1ccc(-c2nonc2NC(=O)c2ccccc2Cl)cc1OCC
inhibition [1]: 5.4%
inhibition [2]: 7.22%
inhibition [3]: 2.27%

CC[C@H]1CN(C/C=C/c2ccc(OC)cc2)CC[C@H]1CCCc1ccnc2ccc(O)cc12
inhibition [1]: 2.15%
inhibition [2]: 2%
inhibition [3]: 1.51%

CCOc1ccc(C(=O)Nc2cc(Br)c3c(c2)CNCC3)cc1C(F)(F)F
inhibition [1]: -0.39%
inhibition [2]: -2.66%
inhibition [3]: -2.48%

COc1ccc(-c2cnc(N)c(-c3nc4cc(Br)ccc4[nH]3)c2)cc1
inhibition [1]: 9.38%
inhibition [2]: 11.3%
inhibition [3]: 6.12%

COc1cc(OC)c(NC(=O)C2c3ccccc3C(=O)N(CC(C)C)C2c2cccs2)cc1Cl (configuration not stated)
inhibition [1]: -4.11%
inhibition [2]: 2.33%
inhibition [3]: 5.96%

COc1cc(NC(=O)/C=C/c2cc(F)cc(F)c2F)cc(OCCN2CCCCC2)c1
inhibition [1]: 5.16%
inhibition [2]: 3.35%
inhibition [3]: 4.25%

CCN(CCCN1CCCCC1)c1cc(C)nc(Nc2ccc(C)c(F)c2)n1
inhibition [1]: 5.07%
inhibition [2]: 5.06%
inhibition [3]: 6.2%

COC(=O)Cn1c2ccccc2c2c(N)c(C(=O)OC)c(C)nc21
inhibition [1]: 0.93%
inhibition [2]: 0.97%
inhibition [3]: -0.45%

O=C(Nc1cccc(CN2CCN(C(=O)c3cccc(Cl)c3)CC2)c1)c1cccs1
inhibition [1]: 5.62%
inhibition [2]: 4.14%
inhibition [3]: 2.57%

COc1ccc(OC(C)CNC(=O)c2cc([N+](=O)[O-])ccc2-c2ccc(OC)cc2)cc1 (configuration not stated)
inhibition [1]: 0.03%
inhibition [2]: -1.79%
inhibition [3]: -4.55%

CCc1ccc(CN2CCC(CNC(=O)c3cc(-c4cccc(F)c4)cs3)C2)cc1 (configuration not stated)
inhibition [1]: -0.39%
inhibition [2]: 1.94%
inhibition [3]: 1.42%

N=C(N)NN=Cc1ccc2ccc3ccccc3c2c1
inhibition [1]: 5.52%
inhibition [2]: 7.75%
inhibition [3]: 4.14%

COc1cccc(C(=O)NCc2cccs2)c1OCc1ccccc1
inhibition [1]: 1.77%
inhibition [2]: 0.89%
inhibition [3]: 1.15%

Cc1csc(-c2nc(NCc3cccnc3)ncc2-c2ccsc2)n1
inhibition [1]: 2.02%
inhibition [2]: 2.53%
inhibition [3]: 3.04%

NC1=NC2(CCCCC2)N(OCCCCCCc2ccccc2)C(N)=N1
inhibition [1]: 2.09%
inhibition [2]: 1.39%
inhibition [3]: 0.69%

CC1CCCC(Nc2noc(-c3sccc3Br)n2)C1 (configuration not stated)
inhibition [1]: -0.93%
inhibition [2]: 0.6%
inhibition [3]: -2.55%

CN(C)c1ccnc2ccc(NC(=O)Nc3ccnc4ccccc34)cc12
inhibition [1]: 1.93%
inhibition [2]: 2.58%
inhibition [3]: 1.09%

COc1ccc(CCNc2nc(NCc3ccccc3)c3cc(OC)c(OC)cc3n2)cc1OC
inhibition [1]: 5.66%
inhibition [2]: 8.24%
inhibition [3]: 0.26%

CC1(C)N=C(N)N=C(NOCc2ccc(Cl)c(Cl)c2)N1
inhibition [1]: 1.06%
inhibition [2]: 1.13%
inhibition [3]: 1.84%

Cc1cccc2nc(-c3ccc(-c4ccc(CNCC5CCCO5)cc4)s3)[nH]c12 (configuration not stated)
inhibition [1]: 1.99%
inhibition [2]: 2.71%
inhibition [3]: 1.98%

COc1ccc(CN2CCC(Oc3cccc(NC(=O)c4ccc(C(F)(F)F)cc4)c3)CC2)cc1
inhibition [1]: 0.69%
inhibition [2]: 1.18%
inhibition [3]: 3.45%

N[C@@H](COc1cccc2c(-c3ccncc3)c(-c3cccc(NC(=O)Nc4ccccc4)c3)nn12)c1ccccc1
inhibition [1]: -2.24%
inhibition [2]: -1.71%
inhibition [3]: -2.62%

COc1ccc2ncc(C)c(CCN3CCC(NCc4ccc5c(n4)NC(=O)CS5)CC3)c2c1
inhibition [1]: 8.73%
inhibition [2]: 6.68%
inhibition [3]: 6.71%

O=C(Cc1cccnc1)N(Cc1ccc(-c2ccc(CNCc3cccnc3)cn2)cc1)C1CCN(Cc2ccccc2)CC1
inhibition [1]: -1.34%
inhibition [2]: -0.95%
inhibition [3]: -1.68%

COc1cccc2cc(C(=O)N[C@@H](CC(C)C)C(=O)N[C@H](C=NN3CC(=O)NC3=O)CC(C)C)oc12
inhibition [1]: 2.8%
inhibition [2]: 3.84%
inhibition [3]: 2.23%

NS(=O)(=O)CCc1cccc(Nc2nccc(-c3c(-c4cccc(NC(=O)c5c(F)cccc5F)c4)nn4ccccc34)n2)c1
inhibition [1]: 4.25%
inhibition [2]: 8.18%
inhibition [3]: 1.61%

Cc1n[nH]c2cc(Nc3ccnc(Nc4cccc(CN5CCOCC5)c4)n3)ccc12
inhibition [1]: 7.68%
inhibition [2]: 6.54%
inhibition [3]: 3.19%

COc1cc2nc(N(C)Cc3cc4c(Cl)cccc4s3)nc(N)c2cc1OC
inhibition [1]: -0.54%
inhibition [2]: -1.7%
inhibition [3]: -3.11%

CCOc1cc2ncnc(Nc3ccc(OCc4ccccc4Br)c(OC)c3)c2cc1OCC
inhibition [1]: 5.55%
inhibition [2]: 5.15%
inhibition [3]: 2.49%

CCCCCCN(C(=O)OCc1ccccc1)C1CCN(C(=O)OC(C)(C)C)CC1C(=O)OCC (configuration not stated)
inhibition [1]: 7.92%
inhibition [2]: 6.27%
inhibition [3]: 7.27%

Cc1cc(C)c2ncc(C(=O)O)c(O)c2c1
inhibition [1]: 2.75%
inhibition [2]: 3.7%
inhibition [3]: 3.9%

Cc1cccc(NC(=S)NC2CCN(CCCCCNC(=O)/C=C/c3ccc(Cl)c(Cl)c3)CC2)c1
inhibition [1]: 0.27%
inhibition [2]: 1.13%
inhibition [3]: 0.99%

Cc1sc(C)c(CNCCCNc2cc(=O)c3ccccc3[nH]2)c1Br
inhibition [1]: 2.08%
inhibition [2]: 2%
inhibition [3]: -3.4%

COc1cccc([C@@H](CC(=O)Nc2cc(C(F)(F)F)ccc2OC)Nc2ccc(C#N)c3ccccc23)c1
inhibition [1]: 7.27%
inhibition [2]: 5.34%
inhibition [3]: 4.83%

COc1ccc2c(NN=Cc3ccccc3F)ccnc2c1
inhibition [1]: 3.28%
inhibition [2]: 2.8%
inhibition [3]: 2.7%

Oc1c(C=Nn2cnnc2)sc2ccccc12
inhibition [1]: -0.72%
inhibition [2]: 5.61%
inhibition [3]: 11.2%

CC(C)COc1ccc(Cl)cc1Cc1nc(-c2nc3ccc(N4CCN(C)CC4)nc3[nH]2)cs1
inhibition [1]: -3.46%
inhibition [2]: 1.5%
inhibition [3]: 3.9%

CCCC1N=C(N)N=C(N)N1c1ccc(Cl)cc1 (configuration not stated)
inhibition [1]: 2%
inhibition [2]: 2.02%
inhibition [3]: 2.31%

O=C(Nc1ccc(Cl)cc1)c1cccc(CN2CCCN(Cc3cccc(O)c3)CC2)c1
inhibition [1]: -0.2%
inhibition [2]: -0.04%
inhibition [3]: 0.01%

CCNc1cc(C(=O)N[C@@H](Cc2ccccc2)[C@H](O)CNC(C)(C)Cc2cccc(OC)c2)cc(N2CCCC2=O)c1
inhibition [1]: -2.08%
inhibition [2]: -1.02%
inhibition [3]: -0.38%

COC(=O)c1cccc(CNCc2cccc(-c3cccc(-c4nc5cccc(C)c5[nH]4)c3)c2)c1
inhibition [1]: 9.22%
inhibition [2]: 8.21%
inhibition [3]: 6.67%

CC(=O)Nc1ccc(OCCCCN(Cc2ccccc2OC(F)(F)F)c2ccc(C(F)(F)F)c(C#N)c2)c(Cl)c1
inhibition [1]: 1.46%
inhibition [2]: 4.12%
inhibition [3]: 7.95%

COCCN1CCN(Cc2ccc(-c3cccc(-c4nc5ccccc5[nH]4)c3)cc2)CC1
inhibition [1]: -3.03%
inhibition [2]: -1.3%
inhibition [3]: -2.88%

CN(C)CC(O)COc1ccc(Nc2ncc([N+](=O)[O-])c(Nc3ccccc3O)n2)cc1 (configuration not stated)
inhibition [1]: 2.66%
inhibition [2]: 3.7%
inhibition [3]: 1.45%

Cc1[nH]c(C)c(-c2ccc(Oc3ccc(F)cc3)cc2)c(=O)c1Br
inhibition [1]: 4.89%
inhibition [2]: 4.31%
inhibition [3]: 2.46%

c1cc(CN2CCN(c3ccncc3)CC2)cc(-c2ccc(-c3nc4ccccc4[nH]3)s2)c1
inhibition [1]: 3.45%
inhibition [2]: 2.53%
inhibition [3]: 2.03%

CCOC(=O)CCCOc1c(OC)cc(Cc2cnc(N)nc2N)cc1OC
inhibition [1]: -1.3%
inhibition [2]: -0.68%
inhibition [3]: -2.34%

COc1ccccc1CCNC(=O)c1cnc(N2CCN(c3ccncc3)CC2)c(Cl)c1
inhibition [1]: 74.5%
inhibition [2]: 83.8%
inhibition [3]: 82.9%

Nc1nc(N)c2c(ccc3c2ccn3CCCF)n1
inhibition [1]: 1.79%
inhibition [2]: 5.24%
inhibition [3]: 0.69%
